Data: PubChem BioAssay (Tox21)
Records with an inconclusive call do not appear. Active and inactive are the calls of the source. Unless noted, the call rests on the fitted dose curve; in most records, active means well fitted curve in the direction sought with a large enough effect in the repeat runs; inconclusive means weak or mixed curves; inactive means no such curve, though single readings can be large; an effect the other way counts as inactive or inconclusive.

Tests used:
[1] = qHTS assay to identify small molecule agonists of H2AX (AID 1224845; active means well fitted activation curve with a large enough effect in the signal ratio in the repeat runs, not every such curve was filed as active; the % refers to the signal ratio)
Procedure, shortened: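 Wild-type CHO-K1 cells, plated overnight, exposed 3hr at 37C to 15 concentrations (0.76% DMSO final). Lysed, then HTRF anti-pH2AX (S139) cryptate and anti-H2AX-d2 antibodies, 24 hr room temperature; 665/620 nm emission read.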

[2] = qHTS assay to identify small molecule agonists of the hypoxia (HIF-1) signaling pathway (AID 1224846; active means well fitted activation curve with a large enough effect in the signal ratio in the repeat runs, not every such curve was filed as active; the % refers to the signal ratio)
Procedure, shortened: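 In ME-180 cells bearing an HRE-bla construct, 17 h treatment with DMSO-dissolved compounds at 37C was followed by CCF4-AM loading to quantify reporter induction.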

[3] = qHTS assay to identify small molecule agonists of H2AX - cell viability counter screen (AID 1224847; calls by dose curve; further: top concentration of the series differs between compounds; nearly all actives have a fitted effect of over 30% in size)
Procedure, shortened: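 For this counter screen, overnight-attached CHO-K1 cells received test compounds (15 concentrations, 0.76% DMSO final); 3 hr later at 37C, CellTiter-Glo reagent was added and luminescence recorded after 30 min at room temperature.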

[4] = qHTS RealTime-Glo MT Cell Viability Assay in HepG2 cells - 24 hour (AID 1224867); further: nearly all actives have a fitted effect of over 50% in size
Procedure, shortened: (§1)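 Cells + NanoLuc/prosubstrate dispensed (600 cells/well) → 5 h at 37 C/5% CO2 → compounds in DMSO transferred → 40 h incubation at 37 C, luminescence read at 0, 8, 16, 24, 32, 40 h.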

[5] = qHTS RealTime-Glo MT Cell Viability Assay in HEK293 cells - 32 hour (AID 1224868); further: top concentration of the series differs between compounds; nearly all actives have a fitted effect of over 50% in size
Procedure, shortened: (§2)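 Tox21 10K qHTS, HEK293, 600 cells/well, RealTime-Glo reagent co-dispensed with cells; 5 h preincubation, compound by pintool, 37 C, luminescence at 0–40 h.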

[6] = A CellTox Green Cytotoxicity Assay to monitor cytotoxicity in HEK293 cells - 0 hour (AID 1224869); further: nearly all actives have a fitted effect of over 50% in size
Procedure, shortened: (§3)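 Homogeneous no-lysis format: HEK293 cell suspension mixed with CellTox Green reagent, seeded, incubated 5 h at 37 C/5% CO2, then dosed by pintool with compound in DMSO.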

[7] = qHTS RealTime-Glo MT Cell Viability Assay in HepG2 cells - 40 hour (AID 1224870); further: nearly all actives have a fitted effect of over 50% in size
Procedure, shortened: (§4)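 HepG2 cells (600/well) mixed with RealTime-Glo MT reagent, settled 5 h at 37 C/5% CO2 before compound addition. Nonlytic NanoLuc luminescence from viable-cell prosubstrate reduction read repeatedly during 40 h treatment at 37 C.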

[8] = qHTS RealTime-Glo MT Cell Viability Assay in HEK293 cells - 16 hour (AID 1224872); further: nearly all actives have a fitted effect of over 50% in size; further: potency means the concentration at half of the fitted maximal effect; on activity change, negative = cytotoxicity: top concentration of the series differs between compounds
Procedure, shortened: as §2

[9] = qHTS RealTime-Glo MT Cell Viability Assay in HepG2 cells - 8 hour (AID 1224873); further: nearly all actives have a fitted effect of over 55% in size
Procedure, shortened: as §4

[10] = qHTS RealTime-Glo MT Cell Viability Assay in HEK293 cells - 40 hour (AID 1224874); details: RealTime-Glo luminescence; max response: active compounds read low; further: nearly all actives have a fitted effect of over 50% in size; further: potency means the concentration at half of the fitted maximal effect
Procedure, shortened: (§5)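 Measured as luminescence from the same continuously cultured HEK293 wells at successive time points (0, 8, 16, 24, 32, 40 h) after compound addition. Reagent present from seeding; dosing at 5 h; incubation 37 C.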

[11] = A CellTox Green Cytotoxicity Assay to monitor cytotoxicity in HEK293 cells - 24 hour (AID 1224875); further: nearly all actives have a fitted effect of over 45% in size
Procedure, shortened: as §3

[12] = A CellTox Green Cytotoxicity Assay to monitor cytotoxicity in HepG2 cells - 16 hour (AID 1224876); further: nearly all actives have a fitted effect of over 45% in size
Procedure, shortened: (§6)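 Fluorescent DNA-binding dye, 600 HepG2 cells/well, 5 h preincubation then compound in DMSO; same plates read at 0–40 h, 37 C.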

[13] = qHTS RealTime-Glo MT Cell Viability Assay in HepG2 cells - 32 hour (AID 1224877); further: nearly all actives have a fitted effect of over 55% in size
Procedure, shortened: as §1

[14] = A CellTox Green Cytotoxicity Assay to monitor cytotoxicity in HepG2 cells - 24 hour (AID 1224878); further: nearly all actives have a fitted effect of over 45% in size
Procedure, shortened: as §6

[15] = A CellTox Green Cytotoxicity Assay to monitor cytotoxicity in HepG2 cells - 40 hour (AID 1224879); further: nearly all actives have a fitted effect of over 40% in size
Procedure, shortened: as §6

[16] = qHTS RealTime-Glo MT Cell Viability Assay in HEK293 cells - 0 hour (AID 1224880); further: top concentration of the series differs between compounds; nearly all actives have a fitted effect of over 45% in size
Procedure, shortened: as §5

[17] = A CellTox Green Cytotoxicity Assay to monitor cytotoxicity in HEK293 cells - 40 hour (AID 1224871); further: nearly all actives have a fitted effect of over 45% in size
Procedure, shortened: as §3

[18] = qHTS assay to identify small molecule antagonists of the estrogen related receptor (ERR) signaling pathway from Tox21 library (AID 1224848); further: nearly all actives have a fitted effect of over 50% in size; further: potency means the concentration at half of the fitted maximal effect
Procedure, shortened: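 Quantitative high-throughput format: ERR reporter cells (2,000/well) pre-incubated 6 h, treated 18 h at 37 C with compounds in DMSO alongside positive and negative controls, then read by ONE-Glo luminescence.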

[19] = qHTS assay to identify small molecule agonists of the estrogen related receptor (ERR) signaling pathway from Tox21 library (AID 1224849; calls by dose curve; further: nearly all actives have a fitted effect of over 15% in size); details: ERR reporter cell line, ONE-Glo luciferase, 18 h; at 92.4 µM (top of the series) unless noted
Procedure, shortened: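 Reporter cells (ERR, NTP source) treated with Tox21 10K compounds 18 h, 37 C. Readout: ONE-Glo luminescence, 30 min RT.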
On the % scale 0 is the no-effect control and ±100 the full control effect.

O=C(O)C(S)C(S)C(=O)O (centres undefined)
inactive: Potency [1] | Potency [2] | Potency [3] | Potency [4] | Potency [5] | Potency [6] | Potency [7] | Potency [8] | Potency [9] | max response [10] 3.09% | Potency [11] | Potency [12] | Potency [13] | Potency [14] | Potency [15] | Potency [16]

NCc1ccccc1Sc1ccccc1CO
inactive: Potency [1] | Potency [2] | Potency [3] | Potency [4] | Potency [5] | Potency [6] | Potency [7] | Potency [17] | Potency [8] | max response [10] -17% | Potency [11] | Potency [12] | Potency [13] | Potency [14] | Potency [15] | Potency [16]

C/C=C/C=C/CO
inactive: Potency [1] | Potency [2] | Potency [3] | Potency [4] | Potency [7] | Potency [17] | Potency [8] | Potency [9] | Potency [11] | Potency [12] | Potency [13] | Potency [14] | Potency [15] | Potency [16]

COC(C)OC
inactive: Potency [1] | Potency [2] | Potency [3] | Potency [18] | activity change, positive = activation [19] -2.66% | Potency [4] | Potency [5] | Potency [6] | Potency [7] | Potency [17] | Potency [8] | Potency [9] | max response [10] 5.31% | Potency [11] | Potency [12] | Potency [13] | Potency [14] | Potency [15] | Potency [16]

CCCCC(CC)COC(=O)CCCCCCCCC(=O)OCC(CC)CCCC (centres undefined)
inactive: Potency [1] | Potency [2] | Potency [3] | Potency [18] | activity change, positive = activation [19] 1.57% | Potency [4] | Potency [5] | Potency [6] | Potency [7] | Potency [17] | Potency [8] | Potency [9] | max response [10] 1.51% | Potency [11] | Potency [12] | Potency [13] | Potency [14] | Potency [15] | Potency [16]

O=C(O)CC(=O)C(=O)O
inactive: Potency [1] | Potency [2] | Potency [3] | Potency [4] | Potency [5] | Potency [6] | Potency [7] | Potency [17] | Potency [8] | Potency [9] | max response [10] -2.18% | Potency [11] | Potency [13] | Potency [14] | Potency [15] | Potency [16]

C[C@@H](c1ncncc1F)C(O)(Cn1cncn1)c1ccc(F)cc1F (some centres undefined)
inactive: Potency [1] | Potency [3] | Potency [18] | activity change, positive = activation [19] -0.316% [at 42.5 µM] | Potency [4] | Potency [5] | Potency [6] | Potency [7] | Potency [8] | max response [10] 3.08% | Potency [11] | Potency [12] | Potency [13] | Potency [15] | Potency [16]

O=C(OCCc1ccccc1)c1ccccc1
inactive: Potency [1] | Potency [2] | Potency [4] | Potency [5] | Potency [7] | Potency [8] | Potency [9] | max response [10] -19.4% | Potency [11] | Potency [12] | Potency [13] | Potency [14] | Potency [15] | Potency [16]

CCC(C)c1cc(C(C)(C)C)c(O)c(C(C)(C)C)c1 (centres undefined)
inactive: Potency [1] | Potency [2] | Potency [3] | Potency [5] | Potency [6] | Potency [7] | Potency [8] | Potency [9] | max response [10] 0.103% | Potency [15] | Potency [16]

C#Cc1cccc(Nc2ncnc3cc(OCCOC)c(OCCOC)cc23)c1
inactive: Potency [1] | Potency [2] | activity change, positive = activation [19] -38.1% [at 42.5 µM] | Potency [4] | Potency [5] | Potency [6] | Potency [7] | Potency [17] | Potency [8] | Potency [9] | max response [10] -23.8% | Potency [11] | Potency [13] | Potency [14] | Potency [15] | Potency [16]
active: Potency [18] 6.68 µM

COc1cc2c(cc1OC)C(C(C(=O)N(CCc1ccc(OC)c(OC)c1OC)CCc1ccc(OC)c(OC)c1OC)c1ccccc1)=NCC2 (centres undefined)
active: Potency [18] 26.6 µM | Potency [8] 3.01 µM | Potency [10] 3.38 µM
inactive: Potency [1] | Potency [2] | Potency [3] | activity change, positive = activation [19] -49.6% [at 42.5 µM] | Potency [6] | Potency [17] | Potency [11] | Potency [12] | Potency [14] | Potency [15]

Cc1[nH]c(C)c(Cl)c(=O)c1Cl
inactive: activation (H2AX phosphorylation) [1] 1.85% [at 31.6 µM] | activation [2] -0.25% [at 15.8 µM] | activity change, negative = cytotoxicity [4] 3.53% [at 15.8 µM] | activity change, negative = cytotoxic [5] -20.8% [at 15.8 µM] | cytotoxicity [6] 2.83% [at 15.8 µM] | activity change, negative = cytotoxic [7] 1.26% [at 15.8 µM] | cytotoxicity increase [17] -3.34% [at 15.8 µM] | activity change, negative = cytotoxicity [8] -23.6% [at 15.8 µM] | viability change, negative = cytotoxic [9] 0.139% [at 15.8 µM] | max response [10] -19.8% | activity change [11] -5.28% [at 15.8 µM, active compounds read high] | cytotoxicity increase [12] -3.96% [at 15.8 µM] | activity change, negative = cytotoxic [13] 3.22% [at 15.8 µM] | cytotoxicity [14] -5.69% [at 15.8 µM] | cytotoxicity increase [15] -5.76% [at 15.8 µM] | activity change, negative = cytotoxicity [16] 7.46% [at 15.8 µM]

CC(C)O.CC(C)O.CCOC(=O)/C=C(\C)O.CCOC(=O)/C=C(\C)O.[Ti]
inactive: Potency [1] | Potency [2] | Potency [4] | Potency [6] | Potency [7] | Potency [17] | Potency [8] | max response [10] -0.8% | Potency [11] | Potency [12] | Potency [14] | Potency [15] | Potency [16]
